Values without a mark were called inactive. No rule for the calls is given here.
Potency is read from the fitted curve at half-maximal effect.

This test relates to HIV-1 nucleocapsid protein NCp7 (binding to TG oligonucleotide). The test is described as follows: HIV Nucleocapsid (AID 346).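 Also: potency is for inhibitors that block NC binding and lower polarization.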 Conditions: HIV-1 NC / fluorescein-TGTGTGTG probe, fluorescence polarization. A digest of the protocol:
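10 nM TG4xF probe with 100 nM nucleocapsid protein in high-salt Hepes pH 7.5 (250mM NaCl) containing 1uM ZnCl2 and reducing agents. Compound inhibition of binding was read as fluorescein polarization after 1 hr at room temperature.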
Background: Polarisation of emitted light reports the rotation of a fluorescent probe.
Consider `CN(C)C(=O)c1ccc(-c2nccc(NCc3cccs3)n2)cc1`, for which the Potency was greater than 20 µM.

On to `COc1ccc(NC(=O)N2CCC3(CC2)CCN(C(=O)c2cccc(F)c2)CC3)cc1`, for which the Potency is greater than 20 µM.

Regarding `CS(=O)(=O)N1CCC2(CCCN(Cc3cc(C(F)(F)F)cc(C(F)(F)F)c3)C2)CC1`, the Potency is greater than 20 µM.

Consider `COc1ccc(C(=O)N2CCC3(CCCN(c4ccc(-c5ccccc5)cc4)C3)CC2)cc1`, for which the Potency was greater than 20 µM.

Take `Cc1cccc(CNc2ncncc2-c2ccccc2CN(C)C)c1`: the Potency was greater than 20 µM.

`COc1ccc(-c2nc3cnc(N(C)C)nc3n(C3CC3)c2=O)cc1`: the Potency is greater than 20 µM.

On to `COc1ccccc1CNc1ncncc1-c1ccccc1Cl`, for which the Potency was greater than 20 µM.

Take `c1nc(N2CCNCC2)c2cc(-c3ccc4c(c3)OCO4)ccc2n1`: the Potency was greater than 20 µM.

Regarding `Cc1ccccc1-c1nc(NCc2cccs2)c2ccccc2n1`, the Potency is greater than 20 µM.

On to `O=c1c(-c2ccc(F)cc2)nc2cnc(N3CCNCC3)nc2n1Cc1ccc(F)cc1`, for which the Potency was greater than 20 µM.

With `COc1ncc2nc(-c3cn(C)c4ccccc34)c(=O)n(CCC#N)c2n1`, the Potency was greater than 20 µM.

`N#Cc1cccc(-c2cncnc2NCc2cccs2)c1`: the Potency is greater than 20 µM.

For the compound `COc1ccc(C(=O)N2CCC3(CCCN(C)C3)CC2)cc1`, the Potency is greater than 20 µM.

`COc1ccccc1CNc1ncncc1-c1ccccc1C(F)(F)F`: the Potency was greater than 20 µM.

`Cn1cc(-c2nc3cnc(OCc4ccccc4)nc3n(CCC#N)c2=O)c2ccccc21`: the Potency was greater than 20 µM.

In the case of `COc1ncc2ncc(=O)n(CCC#N)c2n1`, the Potency is greater than 20 µM.

Regarding `Cc1ccccc1-c1cncnc1Nc1ccc(F)cc1`, the Potency was greater than 20 µM.

`O=C(c1csnn1)N1CCC2(CC1)CN(c1ccccn1)C2`: the Potency was greater than 20 µM.

`CS(=O)(=O)N1CCC2(CCN(C(=O)Nc3cccc(C#N)c3)CC2)CC1`: the Potency is greater than 20 µM.

On to `CN1CCN(c2ncnc3ccc(-c4ccc5c(c4)OCO5)cc23)CC1`, for which the Potency is greater than 20 µM.

With `COCCNc1ncnc2ccc(-c3ccccc3OC)cc12`, the Potency was greater than 20 µM.

On to `COc1cccc(Cn2c(=O)c(-c3cccc(Cl)c3)nc3cncnc32)c1`, for which the Potency was greater than 20 µM.

For the compound `COc1ccc2[nH]cc(CCNc3ncncc3-c3ccc(N(C)C)cc3)c2c1`, the Potency was greater than 20 µM.

Consider `N#CCCn1c(=O)c(CCc2ccccc2)nc2cnc(Oc3ccccc3)nc21`, for which the Potency is greater than 20 µM.

`COc1ccc(-n2c(=O)c(CCc3ccccc3)nc3cnc(N4CCN(C)CC4)nc32)cc1`: the Potency is greater than 20 µM.
